Assay outcomes: PubChem, several laboratories
Rows were chosen to be rich in hits. Some 1.5% of all compounds tested hit in one or more screens of this group.
ARNT TACC3 PPI = ARNT/TACC3 interaction disruption; AlphaScreen His-ARNT PAS-B/GST-TACC3 binding, luminescence; TACC3 fragment carries E629A point mutation; inhibition, % at 9.99 µM; 390,000 tested, 0.66% active;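 active = mean inhibition of replicates at least 50% and at least half of replicates each reaching 50%; inconclusive = half or more replicates reach 50% but mean below 50%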;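 also: 0% = complete ARNT plus TACC3 wells and 100% = ARNT alone without TACC3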
sPLA2-III inh = Blocks human group III sPLA2 activity; 370,000 tested, 0.56% active; AID 743126; inhibition, % at 12.2 µM; Q9NZ20; QFRET BODIPY PC-A2 liposome hydrolysis, fluorescence;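 active = inhibition above mean plus 3 SD of compounds lying within the high and low control bounds, cut at about 19% in these data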;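 also: 0% = median of test compound wells and 100% = no enzyme DMSO wells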
AI-2 QS modul = Vibrio harveyi AI-2 quorum sensing modulation | Vibrio harveyi JMH597 AI-2 luminescence/OD600 ratio, 9 h; hits give low values; strain lacks LuxN and CqsS sensors; 0 = neutral-control median | activity change, % at 7.5 µM | 300,000 tested, 0.4% active | AID 2094; in the data active = activity change below about -75%, passing the limit was not always enough; inconclusive = no clear call, values can overlap the other calls;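 also: luminescence divided by OD600 gain over 9 h not by final OD600 alone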
Rin1-Abl PPI inh = human Rin1-Abl interaction inhibition; AID 588664; inhibition, % at 7.35 µM; 360,000 tested, 0.4% active; P00519+Q13671; TR-FRET Rin1/Abl binding, biochemical; in the data active = inhibition above about 5%, passing the limit was not always enough
ARNT Alpha ctr-1 = interferes with AlphaScreen signal, flagging false ARNT-TACC3 hits; shares compounds with ARNT TACC3 PPI; His-ARNT PASB-GST AlphaScreen artifact counter-screen, luminescence; AC50, µM (titrated, usually from 68 µM), without a hit: at the top dose activity change, negative = signal decrease; 1,200 tested, 50% active; AID 651705;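 active = every separate test run was called active for a drop in luminescence, with AC50 within twice the top valid dose, actives reach about 71 µM in these data; inconclusive = the separate test runs disagree in their calls; inactive = all runs inactive, including signal change in the wrong direction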
ARNT Alpha ctr-2 = produces AlphaScreen artifacts in ARNT-TACC3 counter-screen; shares compounds with ARNT TACC3 PPI; Dual-tagged His-ARNT PASB-GST AlphaScreen artifact counter-screen; AC50, µM; 45 tested, 70% active; AID 720564;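 active = luminescence drop, with half-maximal potency fitted within twice the sample's top valid dose, cut at about 70 µM in these data; inactive = the rest, including signal moving the wrong way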
Numbers without * were called inactive; i = inactive; ? = inconclusive; / = no result given; + = active, no number; [ ] = dose if it differs, or a comment.

SMILES	ARNT TACC3 PPI	sPLA2-III inh	AI-2 QS modul	Rin1-Abl PPI inh	ARNT Alpha ctr-1	others
Oc1ccc(Cl)cc1CNc1cccc2cccnc12	65*	-2	2	3	-31%
C[C@H]1c2cccc(O)c2C(O)=C2C(=O)C3(O)C(O)=C(C(N)=O)C(=O)[C@@H](N(C)C)[C@@H]3[C@@H](O)[C@@H]21 (stereo partly drawn)	26	15	/	7	/
C[C@@H]1CN([C@@H](C)CO)C(=O)c2cc(N(C)C)ccc2O[C@@H](C)CCCCO[C@H]1CN(C)Cc1ccccc1	7	/	/	/	/
Oc1cc(NCCN2CCOCC2)cc2cccnc12	59*	-1	/	2	11µM*
CO[C@@H]1CN(C)C(=O)c2cc(NS(=O)(=O)c3cn(C)cn3)ccc2OC[C@@H](C)N(Cc2cccc(F)c2)C[C@H]1C	1	/	/	/	/
C[C@@H]1CCCCO[C@@H](CN(C)C(=O)Nc2ccc3c(c2)OCO3)[C@@H](C)CN([C@@H](C)CO)C(=O)c2cc(N(C)C)ccc2O1	54*	/	/	/	-23%[42 µM]
CC(NC(=O)COC(=O)c1ccc([N+](=O)[O-])o1)c1ccccc1 (stereo not drawn)	29*	-2	/	0	1%
CN1CCN(C(=O)C[C@H]2CC[C@H](NC(=O)c3ccc4c(c3)OCO4)[C@@H](CO)O2)CC1	-3	/	/	/	/
COc1cc(CNCc2ccccn2)ccc1OCc1ccccc1Cl	30	2	18	1	/
CC(C)CC#Cc1ccc2c(c1)O[C@H](CN(C)C(=O)CC1CC1)[C@@H](C)CN([C@H](C)CO)S2(=O)=O	9	/	/	/	/
CCC(COC)Oc1cc(NCc2ccccc2)c2ncn(C(C)C)c2c1 (stereo not drawn)	56*	5	/	0	34µM*
COc1ccc(S(=O)(=O)Nc2ccc3c(c2)CC(=O)N([C@@H](C)CO)C[C@@H](C)[C@H](CN(C)Cc2ccncc2)O3)cc1	-10	/	/	/	/
CN1CCCCN2[C@H](CO)[C@@H](c3ccc(-c4ccc(F)cc4)cc3)[C@@H]2C1	14	/	/	/	/
O=C(Cn1cncn1)N/N=C/c1cc([N+](=O)[O-])ccc1O	64*	5	25	-5	28µM*
CCn1c(Cc2ccccc2)nnc1SCC(=O)Nc1ccc(N)cc1	57*	-4	26	-1	-10%
O=C(Nc1ccn(CCCNCCN2CCOCC2)c(=O)n1)OCc1ccccc1	/	8	/	0	/
C/C(=N\NC(=S)NCCc1ccccc1)c1ccc(Cl)cc1Cl	-1	6	-7	3	/
Cc1cc(=O)n2c3c(c4c(cc13)c(CN(C)C)cc(=O)n4C)OC2	34*	14	/	-3	-21%
Cc1cccc(CNC(=O)c2cc(-c3ccccc3)on2)c1	/	/	/	/	47µM*
O=C(C[C@H]1C=C[C@H](NS(=O)(=O)c2ccc(F)cc2)[C@H](CO)O1)N1CCN(c2ccccc2)CC1	52*	/	/	/	0%[38 µM]
CCN(CC)c1ccc(/C=N/NC(=O)c2ccc3nc[nH]c3c2)c(O)c1	55*	/	-67	-6	41µM*
CN(C)C(=O)C[C@@H]1CC[C@@H]2[C@H](COC[C@H](O)CN2Cc2nccs2)O1	-9	/	/	/	/
N[C@@H]1CC[C@@H](CCn2cc(-c3ccccn3)nn2)O[C@H]1CO	76*	/	/	/	3.8µM*
O=C(Nc1nnc(-c2ccco2)o1)c1ccc(Cl)s1	43	-5	11	-2	/
CC1CCCC(C)N1/N=C/c1ccc([N+](=O)[O-])cc1 (stereo not drawn)	51*	1	5	3	24µM*
SMILES	ARNT TACC3 PPI	sPLA2-III inh	AI-2 QS modul	Rin1-Abl PPI inh	ARNT Alpha ctr-1	others
Cc1ccc(C(=O)Nc2cccc(C(=O)N/N=C/c3ccc(O)cc3)c2)cc1	31*	-13	21	5	-30%
O=C1CCN(Cc2ccccc2)C=C1c1ccc(C(F)(F)F)cc1	+	-3	/	-1	-18%
CN1/C(=N\O)c2cccc3cccc1c23	52*	6	23	-3	-25%
CCc1cc2c(=O)[nH]c(-c3ccccn3)nc2s1	76*	8	65	-2	51µM*	ARNT Alpha ctr-2=17*
CC(=O)n1c2ccccc2c2nc3ccccc3nc21	-6	/	29	0	/
COC(=O)C1=C(C)N(CCCC(=O)O)C(=O)NC1c1cc2c(cc1[N+](=O)[O-])OCO2 (stereo not drawn)	-1	-3	-2	8	/
O=C(Cn1cnc([N+](=O)[O-])n1)N/N=C/c1cc(Cl)ccc1O	58*	-13	-84*	-1	70µM*
COc1ccc(N2CCN(C(c3cccs3)C(C)NC(=O)c3ccco3)CC2)cc1 (stereo not drawn)	-2	9	16	-3	/
C[C@@H]1CCCCO[C@H](CN(C)S(C)(=O)=O)[C@@H](C)CN([C@@H](C)CO)C(=O)c2cc(NS(=O)(=O)c3ccccc3)ccc2O1	-5	/	/	/	/
O=C(CN1C(=O)NC2(CCc3ccccc32)C1=O)Nc1cccc(Cl)c1 (stereo not drawn)	-4	-4	/	-1	/
Cc1ccc(C)c(NC(=O)CSc2n[nH]c(-c3ccccn3)n2)c1	77*	-6	16	1	10µM*
C[C@@H]1CN([C@@H](C)CO)C(=O)c2cccc(NC(=O)c3cnccn3)c2O[C@@H]1CN(C)S(C)(=O)=O	-4	/	/	/	/
COC(=O)C(CC#Cc1ccc2c(c1)[C@]1(C(=O)N2)[C@H](c2ccc(O)cc2)N2[C@H](c3ccccc3)[C@H](c3ccccc3)OC(=O)[C@H]2[C@@H]1C(=O)N1CCCCCCC1)C(=O)OC	68*	/	/	/	-33%[38 µM]
CC(C)NC(=O)N(C)C[C@H]1OCCCC[C@H](C)Oc2ccc(NC(=O)Cc3ccccc3)cc2C(=O)N([C@H](C)CO)C[C@H]1C	106*	/	/	/	-3%[42 µM]
C[C@@H]1CN([C@H](C)CO)S(=O)(=O)c2ccc(C#C[C@@H](C)O)cc2O[C@@H]1CN(C)C(=O)CN(C)C	-12	/	/	/	/
C/C(CC(=O)NCc1ccccc1Cl)=N/NC(=O)c1ccccn1	26*	-6	17	-2	2%
COc1ccc(CCNC(=O)Nc2nc(C(N)CCc3ccccc3)cs2)cc1OC (stereo not drawn)	/	5	/	0	/
CO[C@@H]1CN(C)C(=O)c2cc(NS(=O)(=O)c3ccc(F)cc3)ccc2OC[C@H](C)NC[C@@H]1C	-6	/	/	/	/
Cc1ccoc1C(=O)NCCCNC(=O)c1occc1C	56*	-1	22	-1	-7%
C/C=C/c1ccc([C@H]2[C@@H](CO)N(Cc3ccccn3)[C@H]2CNC(C)=O)cc1	30*	/	/	/	-22%[38 µM]
C[C@@H]1CCCCO[C@H](CN(C)Cc2ccncc2)[C@H](C)CN([C@H](C)CO)C(=O)c2cc(NC(=O)C3CCCCC3)ccc2O1	62*	/	/	/	-13%[42 µM]
O=C(Nc1nnc(C2=COCCO2)o1)c1ccc(S(=O)(=O)N2CCCCC2)cc1	36	-10	52	2	/	ARNT Alpha ctr-2=>136
Cc1noc(C)c1NC(=O)N(C)C[C@H]1OCCCC[C@@H](C)Oc2ccc(NC(=O)Cc3ccccc3)cc2C(=O)N([C@@H](C)CO)C[C@H]1C	-9	/	/	/	/
